# In PubChem BioAssay (NCATS):
# Values joined by “and” are separate entries in the source; they are usually repeats but may differ in a detail not shown here. Identical values can stand only once. Inconclusive results are not listed. A call without a number means that no potency is given here. Active and inactive are the calls of the source. Calls come from the whole dose curve; as a rule, active = well fitted curve in the direction sought with a large enough effect; inconclusive = small, poorly fitted or top-dose-only effect, or another doubt; inactive = no such curve, though single readings can be large; an effect the other way counts as inactive or inconclusive.
# Columns and labels:
# [1] = biological target: Guanine nucleotide-binding protein G(i) subunit alpha-1 (Homo sapiens) (UniProt P63096); assay: qHTS Assay for Inhibitors of RGS12 GoLoco Motif Activity (Green Fluorophore) (AID 879);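 note: negative values mean loss of peptide binding seen as reduced polarization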
# Procedure, shortened: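 A drop in FITC polarization marked displacement of the FITC-tagged RGS12 GoLoco peptide (10 nM) from Gαi1 (50 nM). Compounds were incubated 10 min at room temperature in Tris pH 7.5 buffer containing 150 mM NaCl, 0.1 mM GDP and 0.05% NP40; unlabeled peptide titration served as control.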
# [2] = biological target: Cytochrome P450 3A4 (Homo sapiens) (UniProt P08684); assay: qHTS Assay for Inhibitors and Substrates of Cytochrome P450 3A4 (AID 884); note: series mostly up to about 57 µM; nearly all actives have a fitted effect of over 50% in size
# Procedure, shortened: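 Luminescent readout of luciferin produced by CYP3A4 (20 nM) dealkylation of Luciferin-PPXE, 25 uM (its KM). NADPH-driven reaction ran 60 min at RT after 10 min compound preincubation; data scaled to 57 uM ketoconazole as 100% inhibition.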
# [3] = biological target: Cytochrome P450 3A4 (Homo sapiens) (UniProt P08684); assay: qHTS Assay for Activators of Cytochrome P450 3A4 (AID 885); note: nearly all actives have a fitted effect of over 65% in size
# Procedure, shortened: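 Human CYP3A4 dealkylates Luciferin-PPXE to luciferin, which luciferase detection converts to light. Substrate was at its KM (25uM), buffer 200mM KPO4, reaction 60 min at RT.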
# [4] = biological target: Cytochrome P450 2D6 (Homo sapiens) (UniProt P10635); assay: qHTS Assay for Inhibitors and Substrates of Cytochrome P450 2D6 (AID 891); note: nearly all actives have a fitted effect of over 60% in size; note: potency is the fitted concentration of half-maximal effect
# Procedure, shortened: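 Luminescent read-out of luciferin formed by 5 nM human CYP2D6 demethylating 30 uM Luciferin-ME EGE (Km level) over 60 min at room temperature after NADPH regeneration addition. Data normalized to full inhibition by 1.43 uM quinidine.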
# Sequence of Cytochrome P450 3A4 (Homo sapiens) (P08684 whole entry, looked up): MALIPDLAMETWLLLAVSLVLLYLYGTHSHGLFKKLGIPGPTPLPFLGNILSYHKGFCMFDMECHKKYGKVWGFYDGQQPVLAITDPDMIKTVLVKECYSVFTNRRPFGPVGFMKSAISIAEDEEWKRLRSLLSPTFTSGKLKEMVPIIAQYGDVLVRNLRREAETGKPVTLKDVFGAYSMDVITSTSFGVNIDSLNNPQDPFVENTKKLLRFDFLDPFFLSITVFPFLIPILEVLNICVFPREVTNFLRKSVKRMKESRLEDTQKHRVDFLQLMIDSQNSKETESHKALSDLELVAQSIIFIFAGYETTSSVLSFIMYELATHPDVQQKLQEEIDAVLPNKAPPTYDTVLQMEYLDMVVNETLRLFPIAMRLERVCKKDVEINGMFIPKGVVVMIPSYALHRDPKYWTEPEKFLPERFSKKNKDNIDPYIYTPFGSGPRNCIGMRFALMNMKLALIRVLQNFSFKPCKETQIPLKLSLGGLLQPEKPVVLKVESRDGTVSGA
# Sequence of Cytochrome P450 2D6 (Homo sapiens) (P10635 whole entry, looked up): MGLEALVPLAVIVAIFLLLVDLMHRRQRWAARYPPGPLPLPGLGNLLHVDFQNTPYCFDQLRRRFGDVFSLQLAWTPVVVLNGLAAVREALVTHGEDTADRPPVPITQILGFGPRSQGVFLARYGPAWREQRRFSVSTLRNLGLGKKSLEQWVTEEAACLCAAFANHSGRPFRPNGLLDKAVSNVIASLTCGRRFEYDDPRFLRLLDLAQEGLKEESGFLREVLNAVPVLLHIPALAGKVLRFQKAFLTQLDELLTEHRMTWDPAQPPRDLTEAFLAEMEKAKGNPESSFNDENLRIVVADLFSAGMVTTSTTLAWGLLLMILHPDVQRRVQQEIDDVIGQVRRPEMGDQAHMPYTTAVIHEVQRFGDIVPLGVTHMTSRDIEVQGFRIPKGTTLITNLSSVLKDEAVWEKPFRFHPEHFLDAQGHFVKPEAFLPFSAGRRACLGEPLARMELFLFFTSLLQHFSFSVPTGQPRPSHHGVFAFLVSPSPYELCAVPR
# Sequence of Guanine nucleotide-binding protein G(i) subunit alpha-1 (Homo sapiens) (P63096 whole entry, looked up): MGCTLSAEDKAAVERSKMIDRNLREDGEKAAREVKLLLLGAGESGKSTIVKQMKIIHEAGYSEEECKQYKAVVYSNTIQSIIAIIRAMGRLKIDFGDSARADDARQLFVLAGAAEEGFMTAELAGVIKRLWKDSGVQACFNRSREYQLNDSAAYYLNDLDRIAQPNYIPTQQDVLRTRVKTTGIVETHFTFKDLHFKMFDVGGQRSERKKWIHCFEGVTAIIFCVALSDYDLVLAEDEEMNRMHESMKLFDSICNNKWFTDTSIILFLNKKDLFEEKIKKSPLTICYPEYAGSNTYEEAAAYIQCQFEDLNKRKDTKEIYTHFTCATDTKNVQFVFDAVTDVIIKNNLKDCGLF
Compound,Potency [1],Potency [2],Potency [3],Potency [4]
NC(N)=NC(N)=Nc1cccc(Cl)c1,inactive,inactive,inactive,
NC(N)=NC(N)=Nc1ccccc1,inactive,inactive,,inactive
Nc1ncnc2c1ncn2C1CCCC1,inactive,,inactive,
COc1ccccc1N1CCN(CCCCNC(=O)c2ccc3ccccc3c2)CC1,inactive,,inactive,3.16 µM (active) and 3.98 µM (active)
NC(=O)CNCCC(c1ccccc1)c1ccccc1,inactive,,inactive,
O=c1[nH]ccc2c(O)cccc12,inactive,,inactive,
COc1ccccc1N1CCN(CCCCN2C(=O)c3ccccc3C2=O)CC1,inactive,,inactive,
CCCOC(=O)c1c(-c2ccccc2)nc(CC)c(C(=O)SCC)c1CCC,inactive,,inactive,
[Li+],inactive,,inactive,
O=C(O)/C=C/c1ccc(O)c(O)c1,inactive,,inactive,
N[C@H](C(=O)O)[C@H](O)C(=O)O,inactive,,inactive,
N#CC(C#N)=C(N)/C(C#N)=C/c1ccc(O)cc1,inactive,,inactive,
COc1ccc(CCN(C)CCc2ccc(OC)c(OC)c2)cc1OC,inactive,,inactive,
CCCn1c(=O)c2[nH]c(C3CCCC3)nc2n(CCC)c1=O,inactive,inactive,,inactive
CC(=O)NCCc1c[nH]c2ccc(O)cc12,inactive,,inactive,
Oc1ccc(Cn2cc[nH]c2=S)cc1,inactive,,inactive,
O=C(O)c1ccccc1Nc1ccccc1,inactive,,inactive,
